# In PubChem BioAssay:
# Test: small molecules captured by biotinylated probe aFGF2 – biochemical, small-molecule microarray, fluorescence 635/667, stem cell growth factor project, primary screen (AID 1067);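 also: measures binding of biotinylated aFGF2 protein to printed compounds on slides; z-score merges feature fluorescence and signal-to-noise across triplicate slides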
# Conditions: higher = more signal
row,SMILES,composite z-score
1,O=C(OCCF)C1=CCC(c2cccc(Cl)c2)O1 (configuration not stated),-0.0907
2,COC(=O)[C@@]1(Cc2ccc(OC)cc2)[C@H]2c3cc(C(=O)N4CCCC4)n(Cc4ccccn4)c3C[C@H]2CN1C(=O)c1ccccc1,0.396
3,CC(C)=CCCC(C)=CC(O)C1C=CC2C(=O)N(c3ccccc3)C(=O)C2N1Nc1ccccc1 (configuration not stated),0.155
4,[N-]=[N+]=NCc1ccccc1[C@H]1OC(c2ccc(OCCCO)cc2)=N[C@@]1(CCS(=O)(=O)c1ccccc1)C(=O)N1CCOCC1,0.221
5,COC(=O)[C@@]1(Cc2ccccc2)[C@H]2c3cc(C(=O)N4CCCC4)n(Cc4ccc(C)o4)c3C[C@H]2CN1C(=O)c1ccccc1,-0.162
6,CC(C)OC(=O)CC(=O)CC(O)c1ccc(C#N)cc1 (configuration not stated),0.0798
7,[N-]=[N+]=NCc1ccccc1C[C@]1(C(=O)O)N=C(c2ccc(OCCCO)cc2)O[C@H]1c1ccccc1,-0.0184
8,COC(=O)[C@@]1(Cc2ccc(OC)cc2)[C@H]2c3cc(C(=O)N(C)C)n(Cc4c(OC)[nH]cc(C)c4=O)c3C[C@H]2CN1C(=O)c1ccccc1,-0.102
9,O=c1cccc(CCc2ccccc2)o1,-0.0909
10,CCCCCCCCCCC(O)C1C=CC2C(=O)N(Cc3ccccc3)C(=O)C2N1n1cnnc1 (configuration not stated),0.279
11,COC(=O)C[C@@H]1C[C@H](C)[C@]2(O1)C(=O)N(Cc1ccccc1)c1ccc(NC(C)=O)cc12,-0.144
12,C=CCOC(=O)[C@@H]1[C@H]2C(=O)O[C@H](c3ccccc3)[C@H](c3ccccc3)N2[C@H](c2ccc(OCCOC(=O)[C@@H]3C[C@@H]4C(=O)NCC(=O)N4[C@@H]3c3cccc(OCCO)c3)cc2)[C@@]12C(=O)Nc1ccc(I)cc12,-0.119
